Measurements from the supplement of paper PMC12067093, “Discovery and optimisation of a covalent ligand for TRIM25 and its application to targeted protein ubiquitination” (Chemical Science, 2025).
Targets with the largest changes are over-represented here; the source holds about 21,000 in all.

Compound: Cc1cc(ccc1-c1ccccc1)C(=O)N1CCCN(CC1)C(=O)CCl [compound 10]
Assay: probe-labelled cysteine peptide fold change vs DMSO (competition) (log2 fold change); higher = less target engagement (more negative = stronger competition)
Settings: 10 µM; THP-1; incubation time: 4 h
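Note: competitive profiling in live THP-1 cells: cysteine peptides tagged with an iodoacetamide desthiobiotin (IA-DTB) probe, intensity after compound treatment relative to DMSO-treated cells.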

UniProt O60858, sequence (O60858 whole entry, looked up): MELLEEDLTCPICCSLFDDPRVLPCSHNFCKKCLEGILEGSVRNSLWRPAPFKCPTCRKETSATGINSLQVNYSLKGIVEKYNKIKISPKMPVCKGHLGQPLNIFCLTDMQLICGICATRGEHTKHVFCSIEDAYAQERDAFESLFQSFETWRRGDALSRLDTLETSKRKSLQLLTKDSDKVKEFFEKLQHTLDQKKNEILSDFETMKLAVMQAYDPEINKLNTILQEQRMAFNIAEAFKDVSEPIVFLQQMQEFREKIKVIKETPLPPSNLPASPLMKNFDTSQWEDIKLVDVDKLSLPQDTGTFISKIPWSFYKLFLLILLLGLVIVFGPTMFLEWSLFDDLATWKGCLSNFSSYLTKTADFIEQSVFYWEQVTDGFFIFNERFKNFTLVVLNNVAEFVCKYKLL
UniProt Q2T9J0, sequence (Q2T9J0 whole entry, looked up): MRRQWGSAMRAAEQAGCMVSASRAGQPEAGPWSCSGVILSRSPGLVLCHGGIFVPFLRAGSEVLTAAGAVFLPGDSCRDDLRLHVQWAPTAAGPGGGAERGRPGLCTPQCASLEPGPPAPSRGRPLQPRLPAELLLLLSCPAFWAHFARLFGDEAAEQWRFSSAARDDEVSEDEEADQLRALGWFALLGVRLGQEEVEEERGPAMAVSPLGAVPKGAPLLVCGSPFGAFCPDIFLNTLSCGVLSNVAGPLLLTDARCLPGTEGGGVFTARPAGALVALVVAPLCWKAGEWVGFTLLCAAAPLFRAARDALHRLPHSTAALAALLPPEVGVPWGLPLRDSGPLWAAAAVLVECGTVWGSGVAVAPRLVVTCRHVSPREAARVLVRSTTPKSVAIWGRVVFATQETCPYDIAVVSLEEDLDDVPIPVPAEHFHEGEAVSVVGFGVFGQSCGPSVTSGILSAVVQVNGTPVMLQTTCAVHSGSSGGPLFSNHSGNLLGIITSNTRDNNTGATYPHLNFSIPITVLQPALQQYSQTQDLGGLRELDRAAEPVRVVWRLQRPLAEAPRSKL
UniProt Q8IWV8, sequence (Q8IWV8 whole entry, looked up): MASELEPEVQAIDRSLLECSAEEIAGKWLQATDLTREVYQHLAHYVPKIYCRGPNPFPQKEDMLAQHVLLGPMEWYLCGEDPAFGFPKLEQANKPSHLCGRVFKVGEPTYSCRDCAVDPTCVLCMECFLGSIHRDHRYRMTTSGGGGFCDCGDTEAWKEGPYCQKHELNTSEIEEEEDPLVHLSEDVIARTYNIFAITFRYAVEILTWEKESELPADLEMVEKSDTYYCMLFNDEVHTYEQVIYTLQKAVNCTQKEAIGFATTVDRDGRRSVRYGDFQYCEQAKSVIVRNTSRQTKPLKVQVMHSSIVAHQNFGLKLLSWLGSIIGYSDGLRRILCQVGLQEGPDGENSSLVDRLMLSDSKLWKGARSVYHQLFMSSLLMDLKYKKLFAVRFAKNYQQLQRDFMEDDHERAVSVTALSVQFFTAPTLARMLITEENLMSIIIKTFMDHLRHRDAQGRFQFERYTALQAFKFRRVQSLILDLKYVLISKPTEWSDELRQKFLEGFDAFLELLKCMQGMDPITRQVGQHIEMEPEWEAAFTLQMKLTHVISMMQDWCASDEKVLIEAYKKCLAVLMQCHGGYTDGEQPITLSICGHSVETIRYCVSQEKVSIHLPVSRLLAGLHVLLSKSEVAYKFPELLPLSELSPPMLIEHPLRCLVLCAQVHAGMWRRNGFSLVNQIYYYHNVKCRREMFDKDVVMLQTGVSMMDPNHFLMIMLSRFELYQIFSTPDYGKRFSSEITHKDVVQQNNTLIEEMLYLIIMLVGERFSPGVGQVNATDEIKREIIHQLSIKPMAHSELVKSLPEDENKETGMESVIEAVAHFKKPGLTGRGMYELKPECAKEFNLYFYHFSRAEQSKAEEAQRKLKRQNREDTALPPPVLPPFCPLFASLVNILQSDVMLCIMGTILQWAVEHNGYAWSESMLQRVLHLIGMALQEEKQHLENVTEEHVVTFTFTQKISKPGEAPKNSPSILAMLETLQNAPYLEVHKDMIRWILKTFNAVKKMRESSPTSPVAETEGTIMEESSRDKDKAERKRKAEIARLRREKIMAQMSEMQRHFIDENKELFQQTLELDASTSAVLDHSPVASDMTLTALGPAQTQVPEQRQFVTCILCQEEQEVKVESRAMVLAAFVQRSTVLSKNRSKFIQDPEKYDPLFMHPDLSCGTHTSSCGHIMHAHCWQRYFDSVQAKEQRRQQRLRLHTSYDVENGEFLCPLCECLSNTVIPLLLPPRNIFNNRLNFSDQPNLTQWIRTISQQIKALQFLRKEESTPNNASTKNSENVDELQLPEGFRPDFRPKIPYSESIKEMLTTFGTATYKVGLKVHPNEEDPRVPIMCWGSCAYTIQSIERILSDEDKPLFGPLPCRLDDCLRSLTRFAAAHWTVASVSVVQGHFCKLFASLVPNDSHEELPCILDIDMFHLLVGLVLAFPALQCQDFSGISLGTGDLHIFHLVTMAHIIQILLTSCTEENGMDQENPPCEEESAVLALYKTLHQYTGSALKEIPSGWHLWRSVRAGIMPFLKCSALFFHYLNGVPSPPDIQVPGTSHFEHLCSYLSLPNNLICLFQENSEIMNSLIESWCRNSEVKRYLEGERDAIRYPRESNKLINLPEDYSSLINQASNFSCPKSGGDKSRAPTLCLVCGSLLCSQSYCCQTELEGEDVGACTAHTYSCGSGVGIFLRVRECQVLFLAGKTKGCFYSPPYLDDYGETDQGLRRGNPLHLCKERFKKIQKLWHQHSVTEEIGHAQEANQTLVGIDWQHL
UniProt O94966, sequence (O94966 whole entry, looked up): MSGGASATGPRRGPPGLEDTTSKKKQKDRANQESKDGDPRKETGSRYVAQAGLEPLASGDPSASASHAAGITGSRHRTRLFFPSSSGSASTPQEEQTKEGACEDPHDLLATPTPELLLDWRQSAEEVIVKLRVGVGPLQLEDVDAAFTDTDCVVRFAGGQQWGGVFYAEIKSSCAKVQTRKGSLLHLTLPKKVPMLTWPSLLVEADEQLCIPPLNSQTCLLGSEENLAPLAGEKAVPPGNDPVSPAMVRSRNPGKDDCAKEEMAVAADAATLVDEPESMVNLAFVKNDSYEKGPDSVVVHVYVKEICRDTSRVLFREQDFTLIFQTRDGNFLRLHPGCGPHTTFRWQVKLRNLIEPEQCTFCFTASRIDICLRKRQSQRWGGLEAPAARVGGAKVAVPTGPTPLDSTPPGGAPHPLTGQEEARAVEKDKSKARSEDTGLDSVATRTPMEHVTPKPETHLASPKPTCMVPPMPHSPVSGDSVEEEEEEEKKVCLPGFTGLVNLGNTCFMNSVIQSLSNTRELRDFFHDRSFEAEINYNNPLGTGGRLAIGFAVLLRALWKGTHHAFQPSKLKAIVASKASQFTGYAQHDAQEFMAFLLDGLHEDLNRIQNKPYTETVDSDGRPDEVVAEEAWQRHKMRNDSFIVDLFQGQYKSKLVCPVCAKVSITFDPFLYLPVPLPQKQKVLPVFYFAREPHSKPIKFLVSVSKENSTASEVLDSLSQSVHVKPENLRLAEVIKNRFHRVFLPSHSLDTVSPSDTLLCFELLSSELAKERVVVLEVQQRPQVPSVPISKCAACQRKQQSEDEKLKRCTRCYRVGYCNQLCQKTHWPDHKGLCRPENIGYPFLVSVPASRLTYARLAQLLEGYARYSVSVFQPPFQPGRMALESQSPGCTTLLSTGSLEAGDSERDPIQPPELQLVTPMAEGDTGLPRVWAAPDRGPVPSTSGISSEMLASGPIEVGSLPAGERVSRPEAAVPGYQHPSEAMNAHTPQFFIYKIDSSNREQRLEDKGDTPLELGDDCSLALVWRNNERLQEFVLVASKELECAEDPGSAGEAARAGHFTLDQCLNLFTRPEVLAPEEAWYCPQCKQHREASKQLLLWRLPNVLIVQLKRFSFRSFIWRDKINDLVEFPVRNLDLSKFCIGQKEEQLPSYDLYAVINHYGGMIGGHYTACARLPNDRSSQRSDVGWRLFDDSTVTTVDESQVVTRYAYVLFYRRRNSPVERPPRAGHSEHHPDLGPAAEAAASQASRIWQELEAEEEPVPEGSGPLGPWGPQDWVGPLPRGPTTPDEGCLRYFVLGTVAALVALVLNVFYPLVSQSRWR
UniProt P41226, sequence (P41226 whole entry, looked up): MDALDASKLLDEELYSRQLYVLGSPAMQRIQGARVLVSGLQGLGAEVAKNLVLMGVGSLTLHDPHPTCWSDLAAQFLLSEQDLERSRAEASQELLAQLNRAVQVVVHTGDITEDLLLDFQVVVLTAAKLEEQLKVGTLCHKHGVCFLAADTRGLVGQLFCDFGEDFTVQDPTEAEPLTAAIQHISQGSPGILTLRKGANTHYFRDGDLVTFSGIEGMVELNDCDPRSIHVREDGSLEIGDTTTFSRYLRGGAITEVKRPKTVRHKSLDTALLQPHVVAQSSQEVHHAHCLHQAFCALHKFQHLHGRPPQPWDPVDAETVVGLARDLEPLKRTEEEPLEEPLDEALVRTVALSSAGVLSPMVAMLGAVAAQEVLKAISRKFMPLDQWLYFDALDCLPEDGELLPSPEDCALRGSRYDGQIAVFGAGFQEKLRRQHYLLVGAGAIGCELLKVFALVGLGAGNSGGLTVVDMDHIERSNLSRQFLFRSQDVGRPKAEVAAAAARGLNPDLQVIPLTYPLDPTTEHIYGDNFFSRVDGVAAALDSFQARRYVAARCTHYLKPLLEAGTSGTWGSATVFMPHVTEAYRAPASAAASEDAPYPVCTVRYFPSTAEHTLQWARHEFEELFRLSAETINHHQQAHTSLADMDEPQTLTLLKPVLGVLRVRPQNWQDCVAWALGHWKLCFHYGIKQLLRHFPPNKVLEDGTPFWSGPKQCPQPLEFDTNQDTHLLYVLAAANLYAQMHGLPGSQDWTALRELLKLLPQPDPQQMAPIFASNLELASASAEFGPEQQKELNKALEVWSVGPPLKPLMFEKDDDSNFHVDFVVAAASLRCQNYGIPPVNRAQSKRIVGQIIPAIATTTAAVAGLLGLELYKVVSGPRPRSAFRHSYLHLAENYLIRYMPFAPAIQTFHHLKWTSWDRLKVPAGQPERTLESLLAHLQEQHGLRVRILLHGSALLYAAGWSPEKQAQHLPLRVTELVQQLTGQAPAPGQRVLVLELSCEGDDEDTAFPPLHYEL

Target	probe-labelled cysteine peptide fold change
UBN1_Q9NPG3_711_VGGVLCTEEK (UniProt Q9NPG3)	-0.0763
TRNT1_Q96Q11_373_YQGEHCLLK (UniProt Q96Q11)	-0.39
VCPIP1_Q96JH7_207+219_SQECLIPVHVDGDGHCLVHAVSR (UniProt Q96JH7)	-1.2
UBR2_Q8IWV8_1360_ILSDEDKPLFGPLPCR (UniProt Q8IWV8)	-0.203
USP19_O94966_1169_EEQLPSYDLYAVINHYGGMIGGHYTACAR (UniProt O94966)	-0.00515
TUBA3C_P0DPH7_4+20+25_MRECISIHVGQAGVQIGNACWELYCLEHGIQPDGQMPSDK<|>TUBA3D_P68363_4+20+25_MRECISIHVGQAGVQIGNACWELYCLEHGIQPDGQMPSDK<|>TUBA1B_Q6PEY2_4+20+25_MRECISIHVGQAGVQIGNACWELYCLEHGIQPDGQMPSDK<|>TUBA3E_Q9BQE3_4+20+25_MRECISIHVGQAGVQIGNACWELYCLEHGIQPDGQMPSDK (UniProt Q9BQE3+Q6PEY2+P68363+P0DPH7)	0.318
UBA7_P41226_68_NLVLMGVGSLTLHDPHPTCWSDLAAQFLLSEQDLER (UniProt P41226)	0.0506
TRIM13_O60858_106_GHLGQPLNIFCLTDMQLICGICATR (UniProt O60858)	0.0739
TRIM25_Q14258_119_TCLVCMASFCQEHLQPHFDSPAFQDHPLQPPVR (UniProt Q14258)	0.371
TYSND1_Q2T9J0_17_AAEQAGCMVSASR (UniProt Q2T9J0)	0.0109
TRIM25_Q14258_506_FTYCSQVLGLHCYK (UniProt Q14258)	-1.09
